# Screens deposited in PubChem BioAssay by several laboratories.
# Rows were chosen to be rich in hits. Some 1.7% of all compounds tested hit in one or more screens of this group.
# Fh CTSL1 inh: counter-screen for PFM18AAP inhibitors: inhibitors of F. hepatica cathepsin L1; inhibition, % at 5.96 µM; recombinant F. hepatica cathepsin L1, Z-Leu-Arg-MCA fluorescence; 0.49% of 300,000 active;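 active = inhibition above the mean of all tested compounds plus 3 SD, set per screening campaign, cut at about 17% in these data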;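 note: 0% = plate median of test compound wells and 100% = 1 µM Z-Phe-Ala-diazomethylketone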
# m5-HT2A agonist: agonists of mouse serotonin 5-HT2A receptor (HTR2A); CHO-K1 mHTR2A beta-arrestin complementation, luminescence; percent of 30 µM serotonin response; 0.66% of 360,000 active; P35363; activation, % at 7.6 µM;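 active = activation above a run cutoff, the mean activation of all tested compounds plus 3 SD, cut at about 14% in these data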;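 note: 0% = plate median of compound wells and 100% = 30 µM serotonin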
# Target sequence (P35363 whole entry, looked up): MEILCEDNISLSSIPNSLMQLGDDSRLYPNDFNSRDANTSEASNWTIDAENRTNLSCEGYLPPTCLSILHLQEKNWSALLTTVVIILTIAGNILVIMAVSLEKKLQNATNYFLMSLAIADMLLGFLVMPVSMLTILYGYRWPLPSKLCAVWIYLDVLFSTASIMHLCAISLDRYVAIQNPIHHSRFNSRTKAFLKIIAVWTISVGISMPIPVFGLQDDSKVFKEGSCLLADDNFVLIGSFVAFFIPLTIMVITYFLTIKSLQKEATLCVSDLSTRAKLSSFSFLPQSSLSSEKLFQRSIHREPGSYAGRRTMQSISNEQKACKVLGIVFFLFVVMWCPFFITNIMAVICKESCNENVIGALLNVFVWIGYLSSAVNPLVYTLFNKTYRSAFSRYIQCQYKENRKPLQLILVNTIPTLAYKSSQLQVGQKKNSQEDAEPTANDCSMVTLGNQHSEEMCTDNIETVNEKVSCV
# LANA-H2B inh: blocks KSHV LANA binding to histone H2A/H2B. cell-free LANA-H2A/H2B peptide, fluorescence polarization. Q9QR71. inhibition, % (concentration not given with the values). 0.6% of 320,000 active; in the data active = inhibition mostly above about 10%, no sharp cut-off; inactive = mostly below about 6.7%
# HDAC3 inhib: blocks human histone deacetylase 3 | O15379 | recombinant HDAC3, fluorogenic peptide/trypsin coupled, fluorescence | inhibition, % at 8.3 µM | 0.15% of 320,000 active | AID 2718; in the data active = inhibition above about 26%, passing the limit was not always enough; inconclusive = no clear call, values can overlap the other calls
# OPRM1 ag: counter-screen for mouse HTR2A agonists: human mu opioid receptor agonists; U2OS OPRM1 beta-arrestin PathHunter, luminescence; DMSO 0%, DAMGO 9.3 µM 100%; shares compounds with m5-HT2A agonist; 5.3% of 2,300 active; activation, % at 9.3 µM;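 active = mean activation above the mean of DMSO-only wells plus 3 SD, cut at about 0.5% in these data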
# HTR2A ag conf: confirmation of mouse HTR2A serotonin receptor agonists; 19% of 2,300 active; activation, % at 7.6 µM; CHO-K1 PathHunter beta-arrestin recruitment, luminescence; DMSO 0%, 30 µM serotonin 100%; shares compounds with m5-HT2A agonist;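 active = mean activation across triplicates above the hit threshold derived in the original primary screen, cut at about 15% in these data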
# Starred values were filed as active, the others as inactive; ? = inconclusive; / = not tested or not shown; ! = not confirmed by another sample.
SMILES,Fh CTSL1 inh,m5-HT2A agonist,LANA-H2B inh,HDAC3 inhib,OPRM1 ag,HTR2A ag conf
c1ccc(CCNCc2cccnc2)cc1,0,5,-2,4,/,/
CCOC(=O)C1=C(N)Oc2cc(C)oc(=O)c2C12C(=O)N1c3c(cccc32)C(C)CC1(C)C (centres undefined),0,3,33*,-7,/,/
CN1CCN(C(=O)Cc2nc3ccccc3[nH]2)CC1,-2,2,-6,-5,/,/
CCN1CCN(Cc2cccnc2)CC1,19*,0,4,-1,/,/
Cc1ccc(S(=O)(=O)NCCC(=O)Nc2ccc(Cl)cc2C(=O)c2ccccc2)cc1,0,-3,-2,2,/,/
CCCNC(=O)N1[C@H]2CC[C@@H]1C(C(=O)OC)=C(c1ccc3ccccc3c1)C2,/,-4,-1,0,/,/
COc1cc(C(=O)N/N=C/C23CC[C@@H](O)CC2(O)CC[C@@H]2[C@@H]3CCC3(C)C(C4=CC(=O)OC4)CCC23O)ccc1O (some centres undefined),-3,15*,3,2,0,-3
O=C1CN=C(c2ccccc2)c2c(sc3c2CCCC3)N1,2,5,-2,-6,/,/
CCC(C)C(NC(=O)CCCNC(=O)CCC(=O)OC1O[C@H]2OC3(C)CC[C@H]4[C@H](C)CCC(C1C)C24OO3)C(=O)O (some centres undefined),-5,21*,-2,-5,0.6*,-4
Fc1ccccc1CNCCc1ccc2c(c1)OCO2,-2,21*,-1,2,-1,13
Oc1ccc2c3c1O[C@H]1[C@@H](O)CC[C@@]4(O)[C@@H](C2)N(CC2CCC2)CC[C@]314,1,5,-2,-2,/,/
C=CCN1CC[C@]23c4c5ccc(O)c4O[C@H]2C(=O)CC[C@@]3(O)[C@H]1C5,-5,5,2,4,/,/
CCC1C=CC=CC[C@H](C)[C@@H](O)[C@](C)(O)C(=O)[C@@H](C)[C@H](O)[C@@H](C)C(=O)[C@H](C)[C@@H](O)[C@H](C)C=CC(=O)OC2[C@@H](C)C(CC1)OC1(CC[C@@H](C)C(C[C@H](C)O)O1)[C@@H]2C (some centres undefined),6,/,-3,15,/,/
CC(C)C[C@H]1C(=O)N2CCCC2[C@]2(O)O[C@](NC(=O)[C@@H]3C=C4c5cccc6[nH]cc(c56)CC4N(C)C3)(C(C)C)C(=O)N12 (some centres undefined),31*,30*,21*!,-6,/,/
CCOP(=O)(OCC)C(NC(=O)c1ccccc1)C(Cl)(Cl)Cl (centres undefined),-4,-3,-9,-4,/,/
COC(=O)C1=C(c2ccccc2OCc2ccccc2)C[C@@H]2CC[C@H]1N2C(=O)NCCOc1ccccc1,/,-5,8,3,/,/
CC1=CC2/C=C(\C)CCC(O)C(O)/C=C/C(=O)C23C(=O)NC(CC(C)C)C3C1C (centres undefined),0,-7,3,0,/,/
C/C1=C\[C@@H](C)C/C=C/[C@H]2[C@@H]3O[C@]3(C)[C@@H](C)[C@H]3[C@H](Cc4c[nH]c5ccccc45)NC(=O)[C@]32C(=O)/C=C/C(=O)[C@@H]1O,1,22*,8,6,/,/
Nc1cc(Cl)cc(C(=O)O)c1Cl,/,-3,38*,-10,/,/
CC(=O)OC1C(O)C(C)OC(OC2C(OC(=O)C3CCC4C(C3)OC3(CC(OC(=O)/C=C/c5ccccc5)C(C)CO3)C43CO3)OC(C)C(O)C2OC(C)=O)C1O (centres undefined),/,3,/,/,/,/
CCOC(=O)C(NC(=O)CCl)(Nc1ccc(C(O)(C(=O)OCC)C(F)(F)F)cc1)C(F)(F)F (centres undefined),35*,3,-2,20,/,/
Cc1ccc(S(=O)(=O)N[C@@H](CCCCN)C(=O)CCl)cc1,85*,0,4,5,/,/
COc1ccc(C(c2nnnn2-c2ccc3c(c2)OCCO3)N2CCC(n3c(=O)[nH]c4ccccc43)CC2)cc1 (centres undefined),/,18*,/,/,/,15*
CC1[C@H]2Cc3ccc(O)cc3[C@]1(C)CCN2CCc1ccccc1 (some centres undefined),/,-1,/,/,/,/
CCOC(=O)[C@]12Cc3c(cc(OC)c(OC)c3OC)[C@H]1N(C(C)C)C(=O)c1ccccc12,/,-5,/,/,/,/
SMILES,Fh CTSL1 inh,m5-HT2A agonist,LANA-H2B inh,HDAC3 inhib,OPRM1 ag,HTR2A ag conf
Cc1cc(Cl)ccc1OC(C)C(=O)O (centres undefined),-1,15*,2,-7,/,/
O=C(c1ccc2c(=O)n(Cc3ccc4c(c3)OCO4)c(=S)[nH]c2c1)N1CCC2(CC1)OCCO2,1,3,57*,-2,/,/
COC(=O)C(O)(c1c(C)[nH]n(-c2ccccc2)c1=O)C(F)(F)F (centres undefined),20*,0,0,-3,/,/
N/C(=N\[N+](=O)[O-])N1CCN(C(=O)c2ccccn2)CC1,1,-3,0,-11,/,/
O=C(NCNC(=O)NC1C(=O)NC(=O)N1CO)NC1C(=O)NC(=O)N1CO (centres undefined),-4,17*,6,4,0,1
COc1cccc(CNCCc2ccc(F)cc2)c1,-6,8,3,9,/,/
COC(=O)C1=CO[C@@H](C)[C@@H]2CN(CCc3c[nH]c4ccccc34)CC[C@H]12,2,-10,1,9,/,/
CC(C)[C@@]1(NC(=O)[C@@H]2C[C@@H]3c4cccc5[nH]cc(c45)C[C@H]3N(C)C2)O[C@@]2(O)[C@@H]3CCCN3C(=O)[C@H](Cc3ccccc3)N2C1=O,1,30*,16*,0,0,83*
COC(=O)C1=C(c2ccc(OC(F)(F)F)cc2)C[C@@H]2CC[C@H]1N2C(=O)NCCc1ccccc1,/,-9,-4,17,/,/
COc1ccc(N2CCN(Cc3nc4ccccc4[nH]3)CC2)cc1,17*,2,1,1,/,/
CCOC(=O)[C@]12Cc3c(cc(OC)c(OC)c3OC)[C@H]1N(C)C(=O)c1cc(OC)ccc12,/,1,/,/,/,/
CC(=O)C1C(N2CC2)CC2C3CC=C4CC(O)CCC4(C)C3CCC21C (centres undefined),/,33*,/,/,-1,2
CC12CCC(=O)CC1CCC1C2C(=O)CC2(C)C1CCC2(C)O (centres undefined),/,-1,/,/,/,/
N#Cc1ccc(Cn2cc(C=O)c3ccccc32)cc1,1,8,2,-6,/,/
C[CH2][Hg][S]c1ccccc1C(=O)O,-4,11,1,56*,/,/
CS(=O)(=O)c1ccc(C2=C(CNC(=O)c3cccnc3)[C@H]3CC[C@@H](C2)N3Cc2ccco2)cc1,/,-7,/,/,/,/
CCOP(=O)(OCC)c1ccc(OP(=O)(c2cccc([N+](=O)[O-])c2)c2cccc([N+](=O)[O-])c2)cc1,-1,-3,0,57*,/,/
Fc1ccccc1CNCCc1c[nH]c2ccccc12,-3,19*,9,?,0,24*
COC(=O)C1=C(c2c(C)noc2C)C[C@@H]2CC[C@H]1N2C(=O)NCc1ccc(F)cc1,/,4,1,8,/,/
